Experimental findings from PubChem BioAssay AID772 (SRMLSC, 2007) are described below.

In all, about 3,300 compounds went through this assay and about 20 (0.6%) were called active.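 Rule for the calls: active = growth inhibition above 90%, meaning viable cell count cut by more than 90% versus vehicle controls; inactive = growth inhibition below 90%.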 The list comes from a sample in which actives are over-represented; it also holds similar structures and randomly drawn compounds.

A short description of this assay: HT29 colon tumor cell growth inhibition, primary screen, imaging, high content imaging, 72 h, CellTiter-Glo (AID 772).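 For condensed nuclei: condensed means nuclear area below control median minus 1.5 SD.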 The settings on record: HCS imaging cell count, at 10 µM, stronger effect = higher value; for condensed nuclei: measured here: percent cells with condensed nuclei.
Where [1] appears, read: measured here: ATP CellTiter-Glo viability.

As for `CCCCOCCCn1c(N)c(C(=O)OC(C)COC)c2nc3ccccc3nc21` (stereo not given), the growth inhibition is 91.4% (active) and the condensed nuclei came out at 11%. The growth inhibition under setting [1] turned out to be 77.2%.

As to `CCN(CC)CCCNC(=O)c1c(O)c2ccccc2n(Cc2ccccc2)c1=O`, the growth inhibition was 84.5% (inactive) and the condensed nuclei stood at 16%. Besides, under setting [1], the growth inhibition is 95.7%.

With `COCC(C)OC(=O)c1c(N)n(Cc2ccco2)c2nc3ccccc3nc12` (stereo not given), the growth inhibition was 44.2% (inactive) and the condensed nuclei is 1.26%. For the same compound, the growth inhibition under setting [1] came out at 19.7%.

In the case of `CC(C)(C)OC(=O)c1c(N)n(Cc2ccco2)c2nc3ccccc3nc12`, the growth inhibition was 44.5% (inactive) and the condensed nuclei was 4.1%. Also, the growth inhibition under setting [1] was 20.9%.

On to `Clc1ccc(CSC(Cn2ccnc2)c2ccc(Cl)cc2Cl)cc1` (stereo not given), for which the growth inhibition was 57.5% (inactive) and the condensed nuclei was determined as 13.6%. Also, the growth inhibition under setting [1] came to 71.7%.

Take `CC(C)OC(=O)c1c(N)n(Cc2ccco2)c2nc3ccccc3nc12`: the growth inhibition was 31.4% (inactive) and the condensed nuclei was found to be 3.52%. The growth inhibition under setting [1] amounted to -17.3%.

With `CCCCOCCCn1c(N)c(C(=O)OCCOC)c2nc3ccccc3nc21`, the growth inhibition is 95.3% (active) and the condensed nuclei stood at 17.2%. For the same compound, the growth inhibition under setting [1] came to 57.5%.

As for `COc1ccc(C2SCC(=O)Nc3c2c(=O)[nH]n3C2CCCCC2)cc1` (stereo not given), the growth inhibition was 1.43% (inactive) and the condensed nuclei was 12.4%. Further, under setting [1], the growth inhibition was -9.94%.

On to `CCCCn1c(O)c(C=NCCN2CCCCC2)c(=O)[nH]c1=O`, for which the growth inhibition is 4.76% (inactive) and the condensed nuclei came out at 0.91%. Besides, under setting [1], the growth inhibition is -24.2%.

As for `COCCOC(=O)c1c(N)n(Cc2ccco2)c2nc3ccccc3nc12`, the growth inhibition is -33.9% (inactive) and the condensed nuclei turned out to be 3.83%. Further, the growth inhibition under setting [1] is -49.5%.
